# Data as given in PubChem BioAssay.
# “And” between values parts separate entries of the source, which are not always exact repeats. Identical values can stand only once. The source made the active and inactive calls. Unless noted, no rule for the calls is given here.
# How the values were obtained:
# [1] = inhibitors of CD8+ T cell-vesicle binding, pilot screen, LFA-1/ICAM-1 modulator project, MLPCN validation set, flow cytometry (AID 2523;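 active = response below a set limit, under 55% cells CD8-positive and vesicle-bound, and CD8 cells' 90th-percentile brightness under 279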;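 as to vesicle binding response: mean PE anti-B7-1 fluorescence of CD8+ cells relative to row control; 100% = QL9-loaded vesicles with DMSO vehicle in the same plate row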); details: 2C mouse CD8+ T cells, at 7 µM, stronger effect = lower value; double positive events: measured here: CD8+/vesicle+ event percentage
# [2] = target: Integrin beta-1 (Homo sapiens) + Integrin alpha-4 (Homo sapiens) (UniProt P13612+P05556); test: inhibition of HUTS-21 binding to VLA-4, pilot screen, VLA-4 allosteric modulator project, U937 cells, HUTS-21 mAb, flow cytometry, validation set (AID 2674;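 active = inhibition above 50%, about 3 SD of the validation set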;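 also: antibody binding induced by the VLA-4 ligand LDV present at three times its Kd; 0% = LDV ligand with antibody and no compound and 100% = antibody without LDV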); details: HUTS-21 LIBS mAb binding, at 6.7 µM, stronger effect = higher value
# [3] = superoxide lowering in aged yeast cells, pilot screen, validation compound set (AID 2706;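 active = superoxide response below 65% of plate, a cut near 3 SD across the whole screen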;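 also: yeast exposed to compound for one week at 30 degrees C before staining; 100% = mean of all compound wells on the same plate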); details: S. cerevisiae aging, superoxide DHE fluorescence; at 10 µM; stronger effect = lower value
# [4] = target: Beta-adrenergic receptor kinase 1 (Homo sapiens) (UniProt P25098); test: GRK2 binders displacing RNA aptamer, biochemical, validation, human GRK2, bead flow cytometry (AID 488806;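 active = aptamer binding inhibition above 30%, about 3 SD of noise from non-fluorescent compounds; inactive = inhibition at or below 30%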); details: bead-bound GRK2, FAM-aptamer displacement, at 10 µM, stronger effect = higher value
# Beta-adrenergic receptor kinase 1 (Homo sapiens), sequence (P25098 whole entry, looked up): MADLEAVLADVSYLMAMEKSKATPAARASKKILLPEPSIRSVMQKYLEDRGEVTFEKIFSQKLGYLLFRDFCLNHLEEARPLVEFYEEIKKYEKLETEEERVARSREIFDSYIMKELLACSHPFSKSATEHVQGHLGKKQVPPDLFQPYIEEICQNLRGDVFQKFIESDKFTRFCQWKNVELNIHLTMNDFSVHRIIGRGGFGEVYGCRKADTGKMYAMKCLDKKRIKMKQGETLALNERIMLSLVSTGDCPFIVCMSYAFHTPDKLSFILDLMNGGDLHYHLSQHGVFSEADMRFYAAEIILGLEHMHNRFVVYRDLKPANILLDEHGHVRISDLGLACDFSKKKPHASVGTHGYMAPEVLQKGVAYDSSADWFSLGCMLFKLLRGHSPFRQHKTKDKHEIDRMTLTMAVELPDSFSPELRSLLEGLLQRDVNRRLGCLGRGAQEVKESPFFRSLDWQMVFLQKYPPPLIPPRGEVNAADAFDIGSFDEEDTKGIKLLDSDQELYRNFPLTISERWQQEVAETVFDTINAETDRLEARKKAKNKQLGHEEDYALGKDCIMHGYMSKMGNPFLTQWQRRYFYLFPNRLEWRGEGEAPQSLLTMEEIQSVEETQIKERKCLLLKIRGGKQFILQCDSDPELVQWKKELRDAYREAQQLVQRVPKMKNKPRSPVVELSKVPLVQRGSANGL
# [5] = target: AP-2 complex subunit beta (Homo sapiens) (UniProt P63010); test: inhibitors of arrestin peptide binding to AP2, pilot screen, biochemical, validation set, GST-AP2 beads, flow cytometry (AID 504541;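 active = inhibition above 54%, about 3 SD of non-fluorescent compounds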;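 also: AP2 carries R879A mutation and is captured from E. coli lysate; bead-bound FITC arrestin peptide fluorescence measuring arrestin peptide binding to AP2; 0% = DMSO wells and 100% = excess unlabeled arrestin peptide control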); details: FITC arrestin peptide, at 10 µM, stronger effect = higher value
# AP-2 complex subunit beta (Homo sapiens), sequence (P63010 whole entry, looked up, one chain of several): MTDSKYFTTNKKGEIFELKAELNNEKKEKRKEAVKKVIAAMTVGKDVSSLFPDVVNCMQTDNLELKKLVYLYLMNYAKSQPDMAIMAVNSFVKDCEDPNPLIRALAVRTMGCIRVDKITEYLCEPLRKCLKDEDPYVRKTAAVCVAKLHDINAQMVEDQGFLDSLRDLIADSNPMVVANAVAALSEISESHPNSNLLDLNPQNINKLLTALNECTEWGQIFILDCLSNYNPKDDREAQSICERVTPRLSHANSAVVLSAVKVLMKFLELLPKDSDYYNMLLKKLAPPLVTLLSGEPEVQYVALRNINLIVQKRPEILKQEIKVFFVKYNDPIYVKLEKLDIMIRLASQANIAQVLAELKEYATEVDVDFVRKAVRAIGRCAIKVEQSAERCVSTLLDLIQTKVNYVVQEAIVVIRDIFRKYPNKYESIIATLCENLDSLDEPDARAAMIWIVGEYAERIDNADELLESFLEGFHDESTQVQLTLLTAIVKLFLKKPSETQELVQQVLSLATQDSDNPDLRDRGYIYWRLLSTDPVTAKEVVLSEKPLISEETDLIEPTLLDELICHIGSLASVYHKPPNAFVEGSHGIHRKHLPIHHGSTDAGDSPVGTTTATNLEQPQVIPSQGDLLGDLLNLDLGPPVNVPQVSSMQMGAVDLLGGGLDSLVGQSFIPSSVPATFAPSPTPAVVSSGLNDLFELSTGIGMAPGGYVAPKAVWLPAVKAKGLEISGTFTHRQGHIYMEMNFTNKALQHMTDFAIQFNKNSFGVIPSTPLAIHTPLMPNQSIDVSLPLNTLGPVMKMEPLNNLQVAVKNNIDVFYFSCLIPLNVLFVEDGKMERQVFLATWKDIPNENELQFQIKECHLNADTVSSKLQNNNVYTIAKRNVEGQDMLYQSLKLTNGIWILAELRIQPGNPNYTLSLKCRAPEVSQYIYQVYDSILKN
# [6] = yeast V-ATPase proton transport modulators, S. cerevisiae, pHLuorin, HTS validation (AID 504600; in the data active = response above about 15%;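 also: plate controls were DMSO for no effect and reference compound for full effect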); details: S. cerevisiae pHLuorin cytosolic pH, at 10 µM, stronger effect = higher value
# [7] = system: anti-desmoglein-3 scFv antibody binding to human DSG3; test: inhibitors of anti-DSG3 scFv binding to DSG3, pilot screen, biochemical, validation compound set, bead-based, flow cytometry (AID 588368;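 active = binding below the plate cutoff, the plate median minus 3 SD, with a reading above zero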;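 also: signal is the median channel fluorescence of bead-bound GFP antibody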); details: Protein G beads, DSG3-Fc, scFv-GFP binding, at 10 µM, stronger effect = lower value
# [8] = system: Botulinum neurotoxin type F light chain protease (Clostridium botulinum); test: Botulinum neurotoxin type F light chain protease inhibition, multiplex microsphere flow cytometry, validation set (AID 588459); details: multiplex microsphere protease substrate cleavage assay, at 10 µM, stronger effect = higher value
# [9] = target: Botulinum neurotoxin type A (Clostridium botulinum) (UniProt P0DPI0); test: BoNT/A light chain protease inhibitors, biochemical, multiplex microsphere flow cytometry, validation set (AID 588460); details: at 10 µM, stronger effect = higher value
# Botulinum neurotoxin type A (Clostridium botulinum), sequence (P0DPI0 whole entry, looked up): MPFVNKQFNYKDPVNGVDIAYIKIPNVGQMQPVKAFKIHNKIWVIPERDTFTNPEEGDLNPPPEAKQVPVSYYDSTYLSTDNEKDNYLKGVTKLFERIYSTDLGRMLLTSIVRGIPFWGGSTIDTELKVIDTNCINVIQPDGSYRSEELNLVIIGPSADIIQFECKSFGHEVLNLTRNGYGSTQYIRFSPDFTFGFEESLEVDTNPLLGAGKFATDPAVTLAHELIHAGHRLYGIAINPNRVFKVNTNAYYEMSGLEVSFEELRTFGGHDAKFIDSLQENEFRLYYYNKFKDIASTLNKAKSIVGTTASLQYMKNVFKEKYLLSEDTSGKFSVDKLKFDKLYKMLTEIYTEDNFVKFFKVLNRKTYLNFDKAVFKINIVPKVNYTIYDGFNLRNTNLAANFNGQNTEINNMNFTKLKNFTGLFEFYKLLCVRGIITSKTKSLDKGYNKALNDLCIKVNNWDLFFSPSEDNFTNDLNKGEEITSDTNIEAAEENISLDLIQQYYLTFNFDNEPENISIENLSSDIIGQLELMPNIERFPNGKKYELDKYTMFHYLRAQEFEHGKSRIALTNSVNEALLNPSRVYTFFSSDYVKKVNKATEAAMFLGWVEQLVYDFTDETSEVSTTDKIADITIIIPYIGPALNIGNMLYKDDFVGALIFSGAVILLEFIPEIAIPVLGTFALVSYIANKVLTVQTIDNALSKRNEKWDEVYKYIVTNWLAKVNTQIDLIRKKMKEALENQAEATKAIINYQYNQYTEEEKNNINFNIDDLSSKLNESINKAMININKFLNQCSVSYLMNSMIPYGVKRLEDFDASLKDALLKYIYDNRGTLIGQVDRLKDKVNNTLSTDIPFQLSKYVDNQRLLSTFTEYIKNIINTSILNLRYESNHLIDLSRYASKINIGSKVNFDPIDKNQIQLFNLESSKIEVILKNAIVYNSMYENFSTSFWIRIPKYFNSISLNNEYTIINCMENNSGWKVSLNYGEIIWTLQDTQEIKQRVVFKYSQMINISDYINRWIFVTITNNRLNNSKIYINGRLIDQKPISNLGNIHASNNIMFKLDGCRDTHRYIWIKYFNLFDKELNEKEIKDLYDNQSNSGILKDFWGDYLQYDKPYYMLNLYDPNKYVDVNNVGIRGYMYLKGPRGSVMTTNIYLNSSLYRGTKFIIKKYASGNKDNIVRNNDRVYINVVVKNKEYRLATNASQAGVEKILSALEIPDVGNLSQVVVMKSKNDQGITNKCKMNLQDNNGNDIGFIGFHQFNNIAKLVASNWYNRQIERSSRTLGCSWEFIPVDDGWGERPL
# [10] = target: Lethal factor (Bacillus anthracis) (UniProt P15917); test: Lethal factor protease inhibitors, Bacillus anthracis, multiplex microsphere cleavage assay, validation set (AID 588461); details: flow cytometry, at 10 µM, stronger effect = higher value
# Lethal factor (Bacillus anthracis), sequence (P15917 whole entry, looked up): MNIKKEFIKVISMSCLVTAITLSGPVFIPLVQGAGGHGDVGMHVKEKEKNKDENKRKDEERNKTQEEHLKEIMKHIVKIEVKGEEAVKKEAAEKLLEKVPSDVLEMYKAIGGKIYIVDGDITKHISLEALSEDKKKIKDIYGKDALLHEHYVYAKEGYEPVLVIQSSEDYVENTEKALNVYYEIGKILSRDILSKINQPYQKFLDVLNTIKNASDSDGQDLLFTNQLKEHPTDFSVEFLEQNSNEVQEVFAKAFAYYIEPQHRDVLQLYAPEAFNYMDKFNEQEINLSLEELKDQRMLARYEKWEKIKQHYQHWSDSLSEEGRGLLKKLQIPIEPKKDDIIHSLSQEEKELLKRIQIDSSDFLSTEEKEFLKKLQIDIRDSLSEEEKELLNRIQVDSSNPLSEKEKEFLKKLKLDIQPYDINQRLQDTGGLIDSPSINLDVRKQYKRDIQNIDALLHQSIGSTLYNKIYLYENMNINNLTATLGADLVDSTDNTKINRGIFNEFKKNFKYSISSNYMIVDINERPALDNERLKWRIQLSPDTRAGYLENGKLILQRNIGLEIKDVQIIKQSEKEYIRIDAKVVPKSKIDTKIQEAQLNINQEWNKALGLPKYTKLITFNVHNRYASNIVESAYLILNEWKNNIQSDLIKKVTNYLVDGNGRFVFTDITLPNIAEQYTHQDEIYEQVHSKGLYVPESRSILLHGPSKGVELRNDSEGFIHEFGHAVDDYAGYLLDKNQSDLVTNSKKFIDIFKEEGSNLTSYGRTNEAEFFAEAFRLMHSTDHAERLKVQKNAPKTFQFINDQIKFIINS
# [11] = inhibitors of fungal efflux pumps CDR1, CDR2, MDR1, pilot screen, validation compound set, multiplex, phenotypic (AID 588506;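 active = efflux inhibition above 0.42, the validation set average plus 4 SD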;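 also: Nile Red retained in cells so higher fluorescence means more efflux inhibition; 0 = negative control wells and 1 = enniatin B 25 µM full block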); details: S. cerevisiae pump-expressing triplex, Nile Red efflux flow cytometry; at 10 µM; stronger effect = higher value
# [12] = target: ATP-binding cassette sub-family B member 6 (Homo sapiens) (UniProt Q9NP58); test: ABCB6 transporter inhibitors, pilot screen, K562-ABCB6 cells, flow cytometry, validation set (AID 588550;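 active = inhibition above the screen-wide mean plus 3 SD, about 51%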;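 also: 0% = DMSO wells and 100% = benzethonium chloride 70 µM positive control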); details: K562-ABCB6 porphyrin accumulation, 1 h, at 10 µM, stronger effect = higher value
# ATP-binding cassette sub-family B member 6 (Homo sapiens), sequence (Q9NP58 whole entry, looked up): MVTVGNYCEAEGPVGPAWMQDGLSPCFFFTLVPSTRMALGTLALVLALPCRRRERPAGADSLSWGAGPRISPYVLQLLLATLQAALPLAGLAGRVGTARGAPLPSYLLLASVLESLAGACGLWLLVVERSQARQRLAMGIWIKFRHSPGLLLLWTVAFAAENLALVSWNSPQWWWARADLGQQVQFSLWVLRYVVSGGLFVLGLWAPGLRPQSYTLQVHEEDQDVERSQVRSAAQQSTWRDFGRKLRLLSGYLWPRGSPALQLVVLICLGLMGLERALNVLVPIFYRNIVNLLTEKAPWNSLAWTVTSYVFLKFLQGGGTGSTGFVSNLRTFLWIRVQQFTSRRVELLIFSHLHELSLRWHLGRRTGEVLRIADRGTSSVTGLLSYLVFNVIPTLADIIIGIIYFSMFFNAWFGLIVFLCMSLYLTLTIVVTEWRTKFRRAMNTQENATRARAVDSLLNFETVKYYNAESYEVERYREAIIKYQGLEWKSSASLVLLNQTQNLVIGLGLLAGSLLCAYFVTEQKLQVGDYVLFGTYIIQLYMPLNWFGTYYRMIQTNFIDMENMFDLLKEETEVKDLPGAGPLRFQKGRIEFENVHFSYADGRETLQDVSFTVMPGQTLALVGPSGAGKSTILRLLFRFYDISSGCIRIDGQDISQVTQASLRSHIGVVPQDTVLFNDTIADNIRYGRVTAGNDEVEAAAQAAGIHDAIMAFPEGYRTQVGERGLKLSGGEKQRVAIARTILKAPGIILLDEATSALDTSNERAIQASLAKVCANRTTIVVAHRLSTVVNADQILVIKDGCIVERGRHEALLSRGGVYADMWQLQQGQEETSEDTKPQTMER
# [13] = promoters of myeloid differentiation in arrested cells, primary screen, cell-based, GFP/MAC1 double positive, flow cytometry, validation set (AID 588685;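 active = differentiation response of at least 50%, scaled between solvent and reference control, from cells with both markers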;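 also: compound exposure lasts four days before antibody staining and flow analysis; 0% = DMSO wells and 100% = 5 µM fulvestrant positive control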); details: ER-HoxA9 marrow cells, stronger effect = higher value
# [14] = RPL19A-GFP modulators, yeast TOR pathway, confirmation, cell-based, S. cerevisiae, flow cytometry, cherry picks, mother/daughter gates (AID 2270;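 active = GFP response below 50% of the DMSO control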); details: S. cerevisiae RPL19A-GFP strain, 3 h, at 10 µM, stronger effect = lower value, 100 = same GFP as DMSO wells
# [15] = LAP4-GFP expression modulators in yeast, confirmation, cell-based, cherry picks, flow cytometry, mother/daughter gates (AID 2271;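 active = GFP response above 150% of the DMSO control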;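 also: ratio of sample to DMSO plate mean so 100% equals DMSO level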); details: S. cerevisiae LAP4-GFP strain, 3 h, at 10 µM, stronger effect = higher value
# [16] = modulators of CIT2-GFP expression in yeast, confirmation, S. cerevisiae, GFP fusion, cherry picks, mother/daughter gates (AID 2274;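 active = GFP response above 150% of the DMSO level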); details: S. cerevisiae CIT2-GFP strain, flow cytometry, 3 h, at 10 µM, stronger effect = higher value
# [17] = measured here: daughter cell gate
# [18] = measured here: mother cell gate
smiles,measurement,setting,value
C[C@H]1CCCC(=O)CCCCCc2cc(O)cc(O)c2C(=O)O1,double positive events,[1],60.2%
same,vesicle binding response,[1],160% (inactive)
same,inhibition,[2],0.59% (inactive)
same,superoxide response (% of plate),[3],101% (inactive)
same,aptamer binding inhibition,[4],-1% (inactive)
same,inhibition,[5],-10.7% (inactive)
same,response,[6],6% (inactive)
same,binding (% of control),[7],106% (inactive)
same,inhibition,[8],-0.4% (inactive)
same,inhibition,[9],-1.7% (inactive)
same,inhibition,[10],4.1% (inactive)
same,efflux inhibition (fraction of control),[11],-0.13 (inactive)
same,inhibition,[12],0% (inactive)
same,differentiation response,[13],5.85% (inactive)
CC1(C)OC(c2ccccc2)=C/C(=C/C=C2C(=O)NC(=S)NC2=O)O1,GFP response vs DMSO,[14],97.8% (inactive)
same,GFP response vs DMSO,[14]; [17],99.3%
same,GFP response vs DMSO,[14]; [18],98.5%
same,GFP response relative to DMSO,[15],203% (active)
same,GFP response relative to DMSO,[15]; measured here: mother cell gate response,160%
same,"GFP response, % of DMSO",[16],119% (inactive)
same,"GFP response, % of DMSO",[16]; [17],121%
same,"GFP response, % of DMSO",[16]; [18],117%
C[C@]12CCC(=O)C=C1CC[C@@H]1[C@@H]2C(=O)C[C@]2(C)C(=O)CC[C@@H]12,double positive events,[1],61%
same,vesicle binding response,[1],259% (inactive)
same,inhibition,[2],6.55% (inactive)
same,superoxide response (% of plate),[3],76.3% (inactive)
same,aptamer binding inhibition,[4],3% (inactive)
same,inhibition,[5],0.49% (inactive)
same,response,[6],-0.42% (inactive)
same,binding (% of control),[7],99.9% (inactive)
same,inhibition,[8],-1.7% (inactive)
same,inhibition,[9],1% (inactive)
same,inhibition,[10],-4.7% (inactive)
same,efflux inhibition (fraction of control),[11],0.12 (inactive)
same,inhibition,[12],-30% (inactive)
same,differentiation response,[13],5.85% (inactive)
CN1[C@@H]2CC(OC(=O)[C@H](CO)c3ccccc3)C[C@H]1[C@@H]1O[C@@H]12 (stereo partly drawn),inhibition,[8],-2.9% (inactive)
same,inhibition,[9],-2.7% (inactive) and -1% (inactive)
CCCC(C)(COC(N)=O)COC(=O)NC(C)C (stereo not drawn),double positive events,[1],64.3%
same,vesicle binding response,[1],111% (inactive)
same,inhibition,[2],23.6% (inactive)
same,superoxide response (% of plate),[3],94.5% (inactive)
same,aptamer binding inhibition,[4],6% (inactive)
same,inhibition,[5],-2.17% (inactive)
same,response,[6],9.22% (inactive)
same,binding (% of control),[7],101% (inactive)
same,inhibition,[8],0.5% (inactive)
same,inhibition,[9],1.4% (inactive)
same,inhibition,[10],6.3% (inactive)
same,efflux inhibition (fraction of control),[11],-0.13 (inactive)
same,inhibition,[12],6% (inactive)
same,differentiation response,[13],44.3% (inactive)
NC(N)=NC(=O)c1nc(Cl)c(N)nc1N,inhibition,[8],-3.3% (inactive)
same,inhibition,[9],-0.3% (inactive)
CCCC(=O)OCC[N+](C)(C)C,double positive events,[1],63.6%
same,vesicle binding response,[1],145% (inactive)
same,inhibition,[2],14.2% (inactive)
same,superoxide response (% of plate),[3],92.5% (inactive)
same,aptamer binding inhibition,[4],4% (inactive)
same,inhibition,[5],5.57% (inactive)
same,response,[6],5.81% (inactive)
same,binding (% of control),[7],108% (inactive)
same,inhibition,[8],-3.8% (inactive)
same,inhibition,[9],-2.9% (inactive)
same,inhibition,[10],1.4% (inactive)
same,efflux inhibition (fraction of control),[11],-0.06 (inactive)
same,inhibition,[12],13% (inactive)
same,differentiation response,[13],2.46% (inactive)
